# Paper PMC5700166
# Changes are numbered by the printed parent chain.
# What was measured:
# Test in all cases: protein-binding microarray (PBM); PBM: ~300 nM protein, 6 mM HEPES pH 7.8, 80 mM KCl, 0.5 mM EDTA, 0.5 mM EGTA, 6% glycerol, 35 ng/ul poly-dIdC, 1% milk, 1 h, room temperature; Ap Aiptasia and Nv Nematostella (sea anemones) / Co Capsaspora / Aq Amphimedon (sponge) / Dm Drosophila / Hu human; RHD is the Rel homology domain; high values mean tight binding
# Conditions in all cases: dsDNA, one strand shown
# GST-Ap-NF-kB RHD = molecular target: T1, GST-Ap-NF-kB RHD (Exaiptasia pallida (Aiptasia), UniProt A0A913YAJ5 2-422)
# T1 sequence: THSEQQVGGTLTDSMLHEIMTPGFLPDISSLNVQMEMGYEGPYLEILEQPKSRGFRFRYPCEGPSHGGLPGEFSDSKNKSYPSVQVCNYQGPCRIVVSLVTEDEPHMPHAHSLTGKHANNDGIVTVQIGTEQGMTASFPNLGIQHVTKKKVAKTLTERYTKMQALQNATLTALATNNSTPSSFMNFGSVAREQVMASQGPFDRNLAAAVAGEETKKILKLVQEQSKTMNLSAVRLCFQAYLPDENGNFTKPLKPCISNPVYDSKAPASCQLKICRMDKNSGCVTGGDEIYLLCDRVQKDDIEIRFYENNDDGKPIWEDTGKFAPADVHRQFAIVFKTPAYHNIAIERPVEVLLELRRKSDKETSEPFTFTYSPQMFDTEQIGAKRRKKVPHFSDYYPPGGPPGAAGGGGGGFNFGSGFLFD
# [1] = molecular target: T2, GST-Nv-NF-kB (Cys allele) (Nematostella vectensis, UniProt E5G601 2-411)
# T2 sequence: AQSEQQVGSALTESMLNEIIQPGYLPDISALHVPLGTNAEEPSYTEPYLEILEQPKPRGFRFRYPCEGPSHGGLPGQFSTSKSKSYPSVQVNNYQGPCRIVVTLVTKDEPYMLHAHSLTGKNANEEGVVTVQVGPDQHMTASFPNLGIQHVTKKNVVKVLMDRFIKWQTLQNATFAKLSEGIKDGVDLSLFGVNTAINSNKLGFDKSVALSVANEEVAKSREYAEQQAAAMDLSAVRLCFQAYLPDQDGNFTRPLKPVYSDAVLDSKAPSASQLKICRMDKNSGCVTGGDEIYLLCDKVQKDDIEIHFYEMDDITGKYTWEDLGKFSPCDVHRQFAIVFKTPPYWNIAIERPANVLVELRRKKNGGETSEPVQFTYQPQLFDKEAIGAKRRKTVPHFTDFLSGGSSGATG
# [2] = molecular target: T3, GST-Nv-NF-kB (Ser allele) (Nematostella vectensis, UniProt A7UNT2 2-411)
# T3 sequence: T2 sequence with Q21R, C66S, S207N, E215Q, V217A, E225K, A268E, D399E
# GST-Co-NF-kB = molecular target: T4, GST-Co-NF-kB (Capsaspora owczarzaki, UniProt F1ARL5 200-546)
# T4 sequence: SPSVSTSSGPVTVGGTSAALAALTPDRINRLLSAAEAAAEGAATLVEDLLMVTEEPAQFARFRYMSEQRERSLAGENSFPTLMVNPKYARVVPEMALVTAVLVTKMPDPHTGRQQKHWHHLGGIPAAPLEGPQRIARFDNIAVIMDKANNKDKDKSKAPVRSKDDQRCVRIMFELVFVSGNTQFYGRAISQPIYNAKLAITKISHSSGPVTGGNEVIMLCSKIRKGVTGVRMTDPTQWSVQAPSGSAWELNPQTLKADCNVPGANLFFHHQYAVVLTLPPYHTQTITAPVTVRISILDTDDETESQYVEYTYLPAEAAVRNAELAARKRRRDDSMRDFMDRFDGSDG
# GST-Dm-Relish = molecular target: T5, GST-Dm-Relish (Drosophila melanogaster, UniProt Q94527 99-473)
# T5 sequence: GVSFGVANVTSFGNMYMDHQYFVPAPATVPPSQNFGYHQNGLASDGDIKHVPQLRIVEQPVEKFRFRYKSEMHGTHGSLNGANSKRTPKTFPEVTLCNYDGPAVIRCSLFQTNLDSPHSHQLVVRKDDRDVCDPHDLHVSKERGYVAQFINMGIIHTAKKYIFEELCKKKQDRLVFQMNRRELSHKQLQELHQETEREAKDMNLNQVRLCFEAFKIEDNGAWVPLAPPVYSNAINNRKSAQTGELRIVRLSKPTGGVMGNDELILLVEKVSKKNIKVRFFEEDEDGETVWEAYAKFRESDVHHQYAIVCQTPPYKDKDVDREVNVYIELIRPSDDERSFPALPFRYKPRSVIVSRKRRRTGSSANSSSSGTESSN
# GST-Aq-NF-kB = molecular target: T6, GST-Aq-NF-kB (Amphimedon queenslandica, UniProt A9Y5G7 2-389)
# T6 sequence: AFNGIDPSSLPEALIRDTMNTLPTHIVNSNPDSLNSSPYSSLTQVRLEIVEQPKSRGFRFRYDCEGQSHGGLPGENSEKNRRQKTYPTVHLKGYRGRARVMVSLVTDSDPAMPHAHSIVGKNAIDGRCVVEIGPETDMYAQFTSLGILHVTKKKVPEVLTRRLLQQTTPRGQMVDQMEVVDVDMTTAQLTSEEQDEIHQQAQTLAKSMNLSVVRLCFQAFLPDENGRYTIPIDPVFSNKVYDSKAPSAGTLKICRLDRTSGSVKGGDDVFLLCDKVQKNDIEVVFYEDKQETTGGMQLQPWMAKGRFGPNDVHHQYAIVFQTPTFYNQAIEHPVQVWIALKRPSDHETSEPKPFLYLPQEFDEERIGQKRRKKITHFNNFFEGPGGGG
# GST-Hu-p50 = GST-Hu-p50 (Homo sapiens, UniProt P19838 7-356)
# Sequence of GST-Hu-p50 (P19838 7-356): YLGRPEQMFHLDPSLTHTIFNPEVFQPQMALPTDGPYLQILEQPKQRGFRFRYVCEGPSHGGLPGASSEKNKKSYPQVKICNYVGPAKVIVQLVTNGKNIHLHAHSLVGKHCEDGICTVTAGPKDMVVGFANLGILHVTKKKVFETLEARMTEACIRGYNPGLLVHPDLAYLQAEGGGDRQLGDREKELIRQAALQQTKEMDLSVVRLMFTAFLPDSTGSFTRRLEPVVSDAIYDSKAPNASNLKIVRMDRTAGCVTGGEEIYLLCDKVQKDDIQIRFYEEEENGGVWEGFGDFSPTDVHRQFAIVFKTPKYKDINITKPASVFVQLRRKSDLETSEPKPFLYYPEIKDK
Sequence,binding signal (GST-Ap-NF-kB RHD) [z-score],binding signal [1] [z-score],binding signal [2] [z-score],binding signal (GST-Co-NF-kB) [z-score],binding signal (GST-Dm-Relish) [z-score],binding signal (GST-Aq-NF-kB) [z-score],binding signal (GST-Hu-p50) [z-score]
CCGATTAACATCACTATATCCCCTGATGTTAATCGGGTCTTGATTCGCTTGACGCTGCTG,4.49,4.08,5.9,3.51,2.01,2.75,3.18
CCGATTAACATCAGGGGCGTTTATGATGTTAATCGGGTCTTGATTCGCTTGACGCTGCTG,3.36,3.44,3.2,1.35,2.1,3.54,3.71
CCGATTAACATCAGAGCCCCCCCTGATGTTAATCGGGTCTTGATTCGCTTGACGCTGCTG,4.71,3.96,3.31,3.1,4.58,4.2,3.47
CCGATTAACATCAGGGGGAATTATGATGTTAATCGGGTCTTGATTCGCTTGACGCTGCTG,7.99,9.53,10.6,9.25,7.03,7,7.24
CCGATTAACATCAATAATTTCCCTGATGTTAATCGGGTCTTGATTCGCTTGACGCTGCTG,4.38,6.39,7.05,4.82,3.45,5.17,5
CCGATTAACATCAAATTCCCAATTGATGTTAATCGGGTCTTGATTCGCTTGACGCTGCTG,1.09,3.19,3.78,2.62,3.56,2.06,2.67
CCGATTAACATCACGGAAATCCCTGATGTTAATCGGGTCTTGATTCGCTTGACGCTGCTG,4.3,3.8,2.78,1.09,6.96,6.11,3.58
CCGATTAACATCAGGGAATCACATGATGTTAATCGGGTCTTGATTCGCTTGACGCTGCTG,1.95,2.66,2.47,2.22,9.15,3.28,1.14
CCGATTAACATCAGGGGAATAAATGATGTTAATCGGGTCTTGATTCGCTTGACGCTGCTG,6.25,7.82,8.47,8.22,5.48,5.94,5.62
CCGATTAACATCACAAAAGCCCCTGATGTTAATCGGGTCTTGATTCGCTTGACGCTGCTG,6.25,8.09,7.4,1.08,6.85,7.27,6.34
CCGATTAACATCAAAAAATCCCCTGATGTTAATCGGGTCTTGATTCGCTTGACGCTGCTG,11.7,11.9,13.6,6.83,10.7,9.56,8.06
CCGATTAACATCAAAACCCCCCGTGATGTTAATCGGGTCTTGATTCGCTTGACGCTGCTG,8.43,6.29,7.17,5.04,10.2,7.07,6.96
CCGATTAACATCAGGGAAGAACCTGATGTTAATCGGGTCTTGATTCGCTTGACGCTGCTG,2.43,3.52,3.35,1.42,8.73,5.54,2.83
CCGATTAACATCAGAGAATTCCCTGATGTTAATCGGGTCTTGATTCGCTTGACGCTGCTG,5.32,7.57,7.07,2.8,4.51,6.73,5.27
CCGATTAACATCAAATGTCCCCCTGATGTTAATCGGGTCTTGATTCGCTTGACGCTGCTG,6.37,5.25,5.66,7.6,5.11,5.64,4.71
CCGATTAACATCAGGGGAACTTATGATGTTAATCGGGTCTTGATTCGCTTGACGCTGCTG,7.4,8.58,8.41,7.21,7.11,6.48,5.95
CCGATTAACATCAGGGGGAAGAATGATGTTAATCGGGTCTTGATTCGCTTGACGCTGCTG,5.11,6.3,6.8,9.93,4.78,4.87,5.86
CCGATTAACATCAGGGACGTCCCTGATGTTAATCGGGTCTTGATTCGCTTGACGCTGCTG,7.37,7.13,4.26,1.08,6.25,8.52,4.54
CCGATTAACATCAGGGAATTGCATGATGTTAATCGGGTCTTGATTCGCTTGACGCTGCTG,2.48,4.23,4.1,2.6,1.11,3.49,3.1
CCGATTAACATCAGGGGCAGTACTGATGTTAATCGGGTCTTGATTCGCTTGACGCTGCTG,2.61,1.84,1.28,1.64,3.44,4.35,2.94
CCGATTAACATCAAGACTCCCCCTGATGTTAATCGGGTCTTGATTCGCTTGACGCTGCTG,6.35,5.25,5.92,5.87,4.5,5.15,5.69
CCGATTAACATCAAGGGGGAGAATGATGTTAATCGGGTCTTGATTCGCTTGACGCTGCTG,5.78,6.63,7.33,7.92,2.2,4.93,6.83
CCGATTAACATCAAGAAACCCCCTGATGTTAATCGGGTCTTGATTCGCTTGACGCTGCTG,9.53,8.55,9.47,3.31,10,7.67,7.53
CCGATTAACATCAAACTCCCCCCTGATGTTAATCGGGTCTTGATTCGCTTGACGCTGCTG,7.58,6.49,6.75,7.67,7.11,6.54,6.75
